Experimental data as given in PubChem BioAssay (EPA / NIEHS).
Activity calls are given as the source filed them. How the source made its calls: active means hit-call score of the fitted dose curve at least 0.9, where 1 is the maximum; inactive means score below 0.9.

Molecular target: Cytochrome P450 2C18 (Homo sapiens) (UniProt P33260)
Test: NVS_ADME_hCYP2C18: NovaScreen (NVS) CYP450-related Enzyme Activity (ADME) Assay for human CYP2C18 (AID 2283103)
Protocol: NVS_ADME_hCYP2C18 is a biochemical, single-readout assay that uses extracted gene-proteins in a cell-free assay. Measurements were taken 0.5 hour after chemical dosing in a 96-well plate.NVS_ADME_hCYP2C18 is one of one assay component(s) measured or calculated from the NVS_ADME_hCYP2C18 assay. It is designed to make measurements of enzyme activity, a form of enzyme reporter, as detected with fluorescence intensity signals by Fluorescence technology.Data from the assay component NVS_ADME_hCYP2C18 was analyzed into 1 assay endpoint. This assay endpoint, NVS_ADME_hCYP2C18, was analyzed in the positive analysis fitting direction relative to Acetonitrile as the negative control and baseline of activity. Using a type of enzyme reporter, loss-of-signal activity can be used to understand changes in the enzymatic activity as they relate to the gene CYP2C18. Furthermore, this assay endpoint can be referred to as a primary readout, because this assay has produced multiple assay endpoints where this one serves a enzymatic activity function. To generalize the intended target to other relatable targets, this assay endpoint is annotated to the cyp intended target family, where the subfamily is xenobiotic metabolism.
Binding assays used specific radioligands (tritiated, iodinated) with non-radioactive competitive displacement ligands in agonist or antagonist protocols (as indicated) and various reference compounds and inhibitors to titrate specific binding to receptors and transporters. Most enzyme assays (CYPs, kinases, phosphatases, proteases, HDACs) used recombinant protein and specific substrates (fluorescence mostly, some colorimetric and radioactive) and inhibitors, followed by a biochemical separation of substrate and product. All assays for the biochemical HTS were initially run in duplicate at a single concentration (10 uM for CYP450 assays and 25 uM for all others). Assay-chemical combinations meeting a pre-defined threshold (e.g., 30% inhibition and other criteria defined below) were then run in singleton concentration-response format with maximum concentration of 20 uM for CYPs and 50 uM for all others. Each assay was run with positive and negative controls, and concurrent controls on every plate. The follow-up (secondary) screen tested active chemical-pairs in concentration series, as well as a few additional assays not tested in the primary screen, some selected negative inactives, and several cases re-run in the concentration series for confirmatory purposes.

Chain of Cytochrome P450 2C18 (Homo sapiens) (P33260 whole entry, looked up): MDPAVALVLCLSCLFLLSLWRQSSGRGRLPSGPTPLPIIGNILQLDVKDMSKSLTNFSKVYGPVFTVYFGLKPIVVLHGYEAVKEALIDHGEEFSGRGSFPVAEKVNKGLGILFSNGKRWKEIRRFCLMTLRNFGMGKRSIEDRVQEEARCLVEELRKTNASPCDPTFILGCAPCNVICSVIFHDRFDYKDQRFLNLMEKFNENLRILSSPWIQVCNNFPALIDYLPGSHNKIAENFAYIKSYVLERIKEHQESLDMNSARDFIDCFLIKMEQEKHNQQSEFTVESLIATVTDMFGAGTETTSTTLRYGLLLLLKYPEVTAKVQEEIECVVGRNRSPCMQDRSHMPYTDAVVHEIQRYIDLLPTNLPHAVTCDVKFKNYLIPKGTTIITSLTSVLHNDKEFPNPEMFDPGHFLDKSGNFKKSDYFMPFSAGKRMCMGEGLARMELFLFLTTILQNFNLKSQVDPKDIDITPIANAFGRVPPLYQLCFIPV

Row | Compound | AC50 | outcome
1 | CON=C(C(=O)OC)c1ccccc1CON=C(C)c1cccc(C(F)(F)F)c1 | 1.21 µM (active) | 
2 | CC[C@H](C)[C@H]1O[C@]2(C=C[C@@H]1C)C[C@@H]1C[C@@H](C/C=C(\C)[C@@H](O[C@H]3C[C@H](OC)[C@@H](O[C@H]4C[C@H](OC)[C@@H](NC)[C@H](C)O4)[C@H](C)O3)[C@@H](C)/C=C/C=C3\CO[C@@H]4[C@H](O)C(C)=C[C@@H](C(=O)O1)[C@]34O)O2 | 5.39 µM (active) | 
3 | C#CCC1=C(C)C(OC(=O)C2C(C=C(C)C)C2(C)C)CC1=O (configuration not stated) | 7.41 µM (active) | 
4 | CCOP(=S)(OCC)Oc1ccc2c(C)c(Cl)c(=O)oc2c1 | 0.734 µM (active) | 
5 | CCOC(=O)CC(SP(=O)(OC)OC)C(=O)OCC (configuration not stated) |  | inactive
6 | COc1ccc(C(=CC(=O)N2CCOCC2)c2ccc(Cl)cc2)cc1OC | 7 µM (active) | 
7 | CCCOCC(=Nc1ccc(Cl)cc1C(F)(F)F)n1ccnc1 | 4.78 µM (active) | 
8 | FC(F)C(F)(F)OCC(Cn1cncn1)c1ccc(Cl)cc1Cl (configuration not stated) | 0.915 µM (active) | 
9 | C=C(C)[C@H]1Cc2c(ccc3c2O[C@@H]2COc4cc(OC)c(OC)cc4[C@@H]2C3=O)O1 | 2.62 µM (active) | 
10 | CCOP(=S)(OCC)Oc1ccc([N+](=O)[O-])cc1 | 1.95 µM (active) | 
11 | C[Si](Cn1cncn1)(c1ccc(F)cc1)c1ccc(F)cc1 | 0.645 µM (active) | 
12 | CCCSP(=O)(OCC)Oc1ccc(Br)cc1Cl (configuration not stated) | 3.45 µM (active) | 
13 | C#CC(C)(C)NC(=O)c1cc(Cl)cc(Cl)c1 | 2.67 µM (active) | 
14 | CC(C)=CC1C(C(=O)OCN2C(=O)C3=C(CCCC3)C2=O)C1(C)C (configuration not stated) | 4.3 µM (active) | 
15 | CC(C1CC1)C(O)(Cn1cncn1)c1ccc(Cl)cc1 (configuration not stated) | 3.26 µM (active) | 
16 | S=C1NCCN1 |  | inactive
17 | CSC1=N[C@@](C)(c2ccccc2)C(=O)N1Nc1ccccc1 | 5.62 µM (active) | 
